This assay deals with Trypanosoma brucei. In words: Trypanosoma brucei 72 hour study. In kind it is functional, organism-based. On the set-up: scale not given: in the data most compounds retested in dose-response had high values.

SMILES strings stand for the structures. Out of some 66,000 compounds screened, about 960 (1.5%) showed an effect of 50% or more. The sample holds strong results, similar compounds and a random draw of the others, so the mix is not that of the screen.

Experimental findings from ChEMBL document CHEMBL3988442, “University of Dundee, Small-Polar-MMV Screening Library” (2021) are described below.

On to `O=C(CC1CC1)N1CC[C@@H]2[C@H](CC1)N(Cc1cccnc1)CCS2(=O)=O.O=C(O)C(F)(F)F.O=C(O)C(F)(F)F`, for which, for the setting “30.3 µM, […]”, the “Percent Effect” value is reported as -63.96%. With `Cc1cccc(OC2CCN(c3ccc(C#N)cn3)CC2)n1`, the “Percent Effect” value (30.3 µM, […]) is 86.54%.

For the compound `Cc1cccc(OC2CCN(c3nccnc3C#N)CC2)n1`, the “Percent Effect” value (30.3 µM, […]) was -52.89%. With `Cc1cccc(OC2CCN(c3ncc(C#N)cc3Cl)CC2)n1`, the “Percent Effect” value (30.3 µM, […]) came out at 2.665%. As for `CCn1cc(NS(=O)(=O)c2ccc(Br)s2)c(C(N)=O)n1`, the “Percent Effect” value (30 µM, 30.03 µM) is recorded as -24.98%.

`O=C(Nc1cnccn1)[C@H]1CC[C@@H]2[C@@H](CCN2Cc2ccoc2)O1.O=C(O)C(F)(F)F`: the “Percent Effect” value (30.3 µM, […]) is reported as -117.8%. As to `COc1cc(F)ccc1N(C)Cc1ccncc1`, the “Percent Effect” value (30 µM, 30.03 µM) is -66.27%. On the same count and under the same terms, with `COc1cc(F)ccc1N(C)Cc1ccccn1` the figure was 73.53%; with `COc1cc(F)ccc1N(C)Cc1cccnc1`, -106.7%. For `Cc1c(-c2cccs2)nn2c(O)c3c(nc12)CN(C(=O)C1CC1)C3`, the “Percent Effect” value (30.3 µM, […]) came to 9.41%. Turning to `Cc1ccc(N2CCN(C(=O)CCc3n[nH]c(C)c3C)CC2=O)cc1`, the “Percent Effect” value (30 µM, 30.03 µM) is reported as -42.04%. With `CC(=O)c1cc(CN2C[C@H]3CC[C@@H]2CN(S(=O)(=O)N(C)C)C3)cs1`, the “Percent Effect” value (30 µM, 30.03 µM) was 79.15%.

In the case of `CN(C)S(=O)(=O)N1C[C@@H]2CC[C@H](C1)N(Cc1ccc3nsnc3c1)C2`, where the note is “30 µM, 30.03 µM”, the “Percent Effect” value was determined as 2.112%. Same read-out and setting: with `CN(C)S(=O)(=O)N1C[C@@H]2CC[C@H](C1)N(Cc1ccc(F)c(F)c1)C2` the figure was -42.84%; with `CC(=O)c1cc(CN2C[C@H]3CC[C@@H]2CN(S(C)(=O)=O)C3)cs1`, 91.04%; with `CS(=O)(=O)N1C[C@@H]2CC[C@H](C1)N(Cc1ccsc1)C2`, -69.04%. The same measure, in the same setting: with `CS(=O)(=O)N1C[C@@H]2CC[C@H](C1)N(Cc1ccc3nsnc3c1)C2` the figure was -23.46%. `CC(C)(C)C(CCO)NC(=O)Nc1ccncc1` (configuration not stated): where the note is “30.3 µM, […]”, the “Percent Effect” value is on record as -3.299%. For the compound `CCOCCCNC(=O)CCCC(=O)n1nc(C)c2ccccc21`, the “Percent Effect” value (30 µM, 30.03 µM) was -9.537%. As to `COCCCNC(=O)CCn1ncc2c(Cl)cccc21`, for the setting “30.3 µM, […]”, the “Percent Effect” value is -21.64%. Regarding `COCCCNC(=O)CCn1nc(C)c2ccccc21`, where the note is “30 µM, 30.03 µM”, the “Percent Effect” value turned out to be 61.88%. For `Nc1ccc(C(=O)N2CCCC(C(=O)CCc3ccccc3)C2)cn1` (configuration not stated), the “Percent Effect” value (30 µM, 30.03 µM) amounted to 42.45%. The same measure, in the same setting: with `Cn1cc(N2CC3(CCN(Cc4ccoc4)CC3)OCC2=O)cn1.O=C(O)C(F)(F)F` the figure was -14.91%.

Consider `CCOC(=O)c1n[nH]cc1-c1cncn1CCn1nc(C)c(C)c1C.Cl`, for which the “Percent Effect” value (30.3 µM, […]) was -11.29%. With `Cc1ncsc1C(=O)NC1CCN(CC(=O)N(C)c2ccccc2)CC1`, the “Percent Effect” value (30 µM, 30.03 µM) was found to be 32.24%. For the compound `Cc1ncsc1C(=O)NC1CCN(CC(N)=O)CC1`, the “Percent Effect” value (30.3 µM, […]) came to 10.5%. For `Cc1ncsc1C(=O)NC1CCN(CC(=O)NCc2ccccc2)CC1`, under “30 µM, 30.03 µM”, the “Percent Effect” value is 57.29%. With `O=C(c1coc(COc2cccc3cnccc23)n1)N1CCCCCC1`, the “Percent Effect” value (30.3 µM, […]) was -73.19%. The same measure, in the same setting: the value for `O=C(c1coc(COc2cccc3cnccc23)n1)N1CCSCC1` was -189.8%; that for `CC1CCCCN1C(=O)c1coc(COc2cccc3cnccc23)n1` (configuration not stated) was 103.3%. The same measure, in the same setting: the value for `Cc1noc(Cl)c1CCC(=O)N1CCN(c2ccccc2)CC1` was 16.11%; that for `Cc1cccc(N2CCN(C(=O)CCc3c(C)noc3Cl)CC2)c1` was 55.23%. Consider `Cc1noc(Cl)c1CCC(=O)N1CCN(c2ncccn2)CC1`, for which the “Percent Effect” value (30 µM, 30.03 µM) was -22.8%. In the case of `CN(CCC(O)c1ccccc1)Cc1nc(-c2ccccc2)no1` (configuration not stated), the “Percent Effect” value (30.3 µM, […]) is given as -13.82% and the “Percent Effect” value (10 mM, 10 mM as filed; unlikely as a test dose) is -49.39%. Turning to `CC(C)CN1CCC2(C1)CN(S(=O)(=O)c1cn(C)cn1)C2.O=C(O)C(F)(F)F.O=C(O)C(F)(F)F`, for the setting “30.3 µM, […]”, the “Percent Effect” value is -13.21%.

As for `NCCn1nc(C2CCN(Cc3ccccc3Cl)C2)c2nccnc21` (configuration not stated), the “Percent Effect” value (30.3 µM, […]) is listed as 22.22%. As for `Cc1ccccc1CN1CCC(c2nn(CCN)c3nccnc23)C1` (configuration not stated), where the note is “30.3 µM, […]”, the “Percent Effect” value turned out to be 24.84%. With `COc1ccccc1CN1CCC(c2nn(CCN)c3nccnc23)C1` (configuration not stated), under “30.3 µM, […]”, the “Percent Effect” value was 99.59%. For `COCC(=O)N1C[C@@H]2CCCO[C@@H]2[C@H](N(C)Cc2ccco2)C1.O=C(O)C(F)(F)F`, the “Percent Effect” value (30 µM, 30.03 µM) is on record as -11.7%. For `O=C(O)C(F)(F)F.O=C1N(Cc2cccc(F)c2)CCC12CCN(c1ccccn1)CC2`, the “Percent Effect” value (30.3 µM, […]) is recorded as -2.034%. Still for that read-out and setting: with `CNCC[C@H]1CC(C)(C)Oc2ccc(OC)cc21` the figure was -16.4%; with `COc1ccc2c(c1)[C@@H](CCNC(C)=O)CC(C)(C)O2`, -14.03%; with `CNCC[C@H]1CC(C)(C)Oc2ccc(OCC3CC3)cc21`, 86.36%.

Consider `CN(C)c1nc2c(c(N3CCC4(CC3)CNC(=O)C4)n1)CCCC2`, for which the “Percent Effect” value (30 µM, 30.03 µM) stood at 23.78%.

With `CN(C)c1nc2c(c(N3CCCC4(CC3)CNC(=O)O4)n1)CCCC2` (configuration not stated), the “Percent Effect” value (30 µM, 30.03 µM) is 52.4%. In the case of `Cc1nc(N(C)C)nc(N2CCC3(CC2)CNC(=O)O3)c1C`, where the note is “30 µM, 30.03 µM”, the “Percent Effect” value was -29.71%.
